ULK1 inh: human ULK1 kinase inhibition, primary screen; AlphaScreen Atg13 phosphorylation by ULK1, luminescence; inhibition, % at 5.96 µM; 1.9% of 30,000 active; AID 1259251; in the data active means inhibition above about 43%;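 further: 0% = median of compound wells and 100% = no enzyme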
ASK1 primary: human ASK1 kinase inhibition, primary screen; Q99683; inhibition, % at 7.44 µM; AlphaScreen MKK6 phosphorylation by ASK1, luminescence; AID 1159602; 0.99% of 22,000 active; in the data active means inhibition above about 35%;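 further: 0% = median of compound wells and 100% = no enzyme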
An asterisk follows results filed as active; nt = no result given; ! = not active in a repeat. This is a sample that favours compounds with a hit; in the whole collection about 2.5% have one here.

SMILES | ULK1 inh | ASK1 primary
CNC(=O)c1ccccc1Nc1cc(Nc2ccc(N3CCS(=O)(=O)CC3)cc2OC)ncc1C#N | 81* | 5
CNC(=O)c1ccccc1Nc1cc(NC(=O)Cc2c(Cl)cccc2Cl)ncc1C(F)(F)F | -9 | 15
O=S(=O)(NCc1ccccc1)c1ccc(-c2ncnc3[nH]ccc23)cc1 | 45* | 1
O=C(NC1CC1)c1ccc(-c2nc3ncnc(NCc4cccc(C(F)(F)F)c4)c3[nH]2)cc1 | 3 | -5
CC(=O)Nc1ccc(Nc2cc(C)nc(N3CCN(c4ccccn4)CC3)n2)cc1 | -11 | 7
CNC(=O)c1cc(F)ccc1Nc1cc(Nc2ccc(N3CCOCC3)cc2OC)ncc1C(F)(F)F | 84* | 17
O=C(Nc1ccc2[nH]ncc2c1)[C@@H]1CCCN1 | 38 | 3
CC(C)(C)C(=O)Nc1cc(S(C)(=O)=O)ccc1N1CCN(C(=O)C(C)(C)C)CC1 | 12 | nt
COc1cc(Nc2ncc(C)c(NCCOc3ccccc3)n2)cc(OC)c1OC | 63* | 5
CN1CCN(c2ccc(-c3nc(NCc4ccccc4)c4ncn(C5CCCCC5)c4n3)cc2)CC1 | -4 | 16
COc1cccc(CNC(=O)Nc2cc(C(F)(F)F)c(-c3cn[nH]c3)c(C(F)(F)F)c2)c1 | 5 | -14
c1nc(NCCN2CCOCC2)cc(N2CCC(N3CCOCC3)CC2)n1 | 4 | 6
FC(F)(F)c1ccc(Cn2cnc3c(NCc4cccc(C(F)(F)F)c4)nc(-c4ccc(N5CCOCC5)nc4)nc32)cc1 | -2 | 28
CCCNc1ncnc2c1nc(N1CCOCC1)n2C(C)C | 9 | 3
CC(=O)OC1CCC2(C)C(=CCC3C4=CC=C(C(C)=O)C4(C)CCC32)C1 (centres undefined) | 3 | nt
CC(C)n1cnc2c(Nc3ccc4c(c3)OCO4)nc(Nc3ccc(-n4ccnc4)cc3)nc21 | 55* | 26
OCCNc1ccnc(N2CCN(Cc3ccc4c(c3)OCO4)CC2)n1 | -13 | -12
O=C1CCCN1CCCNc1ccnc(NC2CCN(Cc3ccccc3)CC2)n1 | 6 | -7
COc1ccc(CC(=O)Nc2cc(Nc3ccccc3-c3ncco3)c(C(F)(F)F)cn2)cc1 | 5 | -1
O=C(Nc1ccc(F)c(F)c1N1CCC2(CC1)OCCO2)c1ccc(Br)o1 | 53* | -18
COc1cc(Nc2cc(Nc3cnccn3)ncn2)cc(OC)c1OC | 8 | 11
NC(Cc1cc(I)c(Oc2ccc(O)c(I)c2)c(I)c1)C(=O)O (centres undefined) | -7 | nt
CC(=O)Nc1ccc(NC(=O)c2cccc(-c3ccc(C(=O)NC4CC4)cc3)c2)cc1 | 47* | 9
Cc1nc2cc(NC(=O)CCl)ccc2n1C | 3 | nt
c1ccc(Nc2nc(NCCOc3ccccc3)c3[nH]cnc3n2)cc1 | 28 | 7
SMILES | ULK1 inh | ASK1 primary
CCN(CC)CCC(=O)N1c2ccccc2Sc2ccc(C(F)(F)F)cc21 | 45* | nt
C=CCOCCOc1cc(-c2cn[nH]c2)ccc1NC(=O)C1COc2ccc(OC)cc2C1 (centres undefined) | 18 | 69*
Nc1cc(Nc2ccccc2CO)c(C(F)(F)F)cn1 | 56* | 9
O=C(Cc1cn(-c2ccc(N3CCN(c4ccccn4)CC3)nn2)c2ccccc12)NC1CC1 | 13 | -4
O=C(Nc1ccc2[nH]ncc2c1)C1CCNC1 (centres undefined) | 12 | -9
CC(=O)Nc1ccc(Nc2nc(-c3ccc(C(=O)NC4CC4)cc3)nc3nc[nH]c23)cc1 | 31 | 5
COc1cc(Nc2cc(Nc3ccccc3C(N)=O)ccn2)ccc1N1CCOCC1 | 5 | -5
O=C(NCc1cccnc1)c1csc(Nc2ccc(N3CCOCC3)cc2)n1 | 11 | 0
COc1cc(C(=O)NS(=O)(=O)c2ccccc2C)ccc1Cc1cn(C)c2ccc(NC(=O)OC3CCCC3)cc12 | 65* | nt
O=C(O)c1cc(O)c(O)c(O)c1 | -8 | nt
COc1cc2nc(Nc3cccc(N(C)C)c3)nc(NC3CC3)c2cc1OC | 7 | 49*
Cc1cnc(-c2ccc(C(=O)N3CCN(C)CC3)cc2)nc1NC1CCN(Cc2ccccc2)CC1 | 0 | -4
CNC(=O)c1ccccc1Nc1cc(NC(=O)Cc2cccs2)ncc1C(F)(F)F | 46* | 4
CCCCCCCCCCCCCCCC[N+](C)(C)CC | -10 | nt
COc1cccc2c1OCC(c1nc3ccc(-c4ccnc(N)n4)cc3[nH]1)C2 (centres undefined) | -2 | -3
c1nc2nc(N3CCC(N4CCOCC4)CC3)nc(Nc3ccc(N4CCOCC4)cc3)c2[nH]1 | 5 | -6
Cc1cnc(Nc2ccc3ncccc3c2)nc1NC1CCN(Cc2ccccc2)CC1 | -8 | 8
O=C(/C=C/c1ccccc1)Nc1nc(CC(=O)NCc2ccc(F)cc2)cs1 | 57* | nt
CC(=O)c1cccc(-c2ncc(C(=O)NCCOc3ccccc3)s2)c1 | -31 | 4
CCc1nnc(N/N=C/c2ccccc2Cl)n1N | 48* | nt
COCCNC(=O)Cn1cc(C=C(C#N)C#N)c2ccccc21 | 4 | nt
COc1cc(NC(=O)c2cccc(-n3cc(/C=C/C(=O)c4ccccc4)cn3)c2)ccc1CN(C)C | 21 | -18
Cc1cc(Nc2ccc(N3CCOCC3)cc2)nc(N2CCc3ccccc3C2)n1 | -3 | 58*
Cc1cnnn1-c1ccc(Nc2nccc(-c3ccc(NS(C)(=O)=O)cc3)n2)cc1 | 49* | 6
Cc1cc(NCc2ccccc2)nc(Nc2cccc(N(C)C)c2)n1 | 9 | 23
SMILES | ULK1 inh | ASK1 primary
CCOC(=O)C1C(c2ccc(O)c(OCC)c2)NC(=O)NC1(O)C(F)(F)F (centres undefined) | 0 | nt
c1ccc(Nc2ccnc(Nc3ccncc3)n2)cc1 | 17 | 3
COc1ccc(CCNC(=O)c2ccc3nc(-c4ccccc4)sc3c2)cc1 | -5 | -2
Cc1ncn(-c2ccc(Nc3ncc4cccc(-c5nccs5)c4n3)cc2)n1 | 50* | 11
COc1nc(N/N=C/c2cccc3ccccc23)nc(N2CCOCC2)n1 | -8 | nt
CCN(CC)C(=O)C1CCCN(c2cc(C(=O)NCCN3CCOCC3)ccn2)C1 (centres undefined) | -7 | -2
CC(C)n1c(Nc2ccc(N3CCOCC3)cc2)nc2c(NCCCN3CCCC3=O)ncnc21 | 10 | -10
CC(=O)c1cccc(-c2cc(NCc3nc4ccccc4[nH]3)ncn2)c1 | -17 | 20
O=C(O)c1ccc(Nc2ccc3[nH]ncc3c2)nc1 | -6 | 3
COC(=O)c1ccccc1Oc1nc(OC)cc(OC)n1 | -8 | nt
O=C(NC1CC1)c1ccc(-c2cccc(C(=O)NC3CC3)c2)cc1 | -2 | 12
FC(F)(F)c1ccc(Cn2cnc3c(NCCOc4ccccc4)nc(Nc4ccncn4)nc32)cc1 | -9 | 4
COc1ccc(-c2cncc(C(=O)NCCCN3CCCC3=O)c2)cc1 | -13 | -5
O=C(Nc1ccc2[nH]ncc2c1)[C@H](O)c1ccccc1 | 49* | -5
NC(=O)c1ccccc1Nc1nc(Nc2ccc(N3CCOCC3)cc2F)ncc1Cl | 83* | -81
O=C1OCCN1c1ccc(Nc2nccc(-c3cncc(N4CCOCC4)c3)n2)cc1 | 4 | 6
CNC(=O)c1cccnc1Nc1cc(NC(=O)Cc2ccc(OC)cc2)ncc1C(F)(F)F | 43* | 0
Fc1cc(-c2nc(Nc3ccc(CN4CCCCC4)cc3)ncc2F)cc(N2CCOCC2)c1 | 44* | 10
COc1cc2nc(Nc3cnccn3)nc(NC3CC3)c2cc1OC | 6 | 2
CC(C)N(CCNc1nc(-c2ccccc2)nc2c1ncn2-c1ccsc1)C(C)C | -10 | 6
CC(C)c1nc2ccc(-c3cnn(C)c3)cc2c(=O)[nH]1 | -3 | -10
NC(C(=O)Nc1cnn(-c2cccc(C(=O)Nc3ccc(N4CCOCC4)cc3)c2)c1)c1ccccc1 (centres undefined) | 4 | 3
NC(=O)c1ccccc1Nc1nc(Nc2ccc(N3CCOCC3)c(Cl)c2)ncc1Cl | 80* | -88

Bioassay records as filed in PubChem.
